Experimental data as given in PubChem BioAssay (NCATS).
Results filed as inconclusive are left out. The source made the active and inactive calls. Unless noted, calls follow the shape of the dose curve; as a rule, active = well fitted curve in the direction sought with a large enough effect; inconclusive = small, poorly fitted or top-dose-only effect, or another doubt; inactive = no such curve, though single readings can be large; an effect the other way counts as inactive or inconclusive.

How the values were obtained:
[1] = Cytometric Cell-Based qHTS for Inhibitors of the mTORC1 Signaling Pathway in MEF (Tsc2-/-, p53-/-) Cells (AID 2660);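 also: percent of cells above a phospho-rpS6 to PI ratio cutoff in each well; series mostly up to about 38 µM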
Method in brief: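 Tsc2-/-, p53-/- MEFs (empty vector) exposed to compound 24 h at 37 C, fixed, stained with Alexa-488 anti-phospho-rpS6 Ser235/236 and propidium iodide. Acumen laser scanning; phospho-S6/PI ratio thresholded against 7.5 nM rapamycin, reported as % positive cells.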

[2] = High Content Imaging Cell-Based qHTS for Inhibitors of the mTORC1 Signaling Pathway in MEF (Tsc2-/-, p53-/-) Cells (AID 2666);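 also: percent of cells scored positive for phospho-rpS6 Ser235/236 immunostaining by imaging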
Method in brief: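 Read-out: % positive cells per well, with thresholds from highest- and lowest-signal wells, based on phospho-rpS6 (Ser235/236) intensity normalized to Hoechst nuclear stain. Cells: Tsc2-/-, p53-/- MEFs carrying empty vector; compound 24 hrs, 37 degree Celsius.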

[3] = High Content Imaging Cell-Based qHTS for Inhibitors of the mTORC1 Signaling Pathway in MEF Cells (AID 2667);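 also: Tsc2-/- p53-/- MEFs stably re-expressing wild-type Tsc2 exposed 24 h; series mostly up to about 38 µM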
Method in brief: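 MEF (Tsc2-/-, p53-/-, WT Tsc2 re-expressed); cpd 24 h, 37 °C; PFA fix; Alexa-488 anti-p-rpS6 Ser235/236, PI, Hoechst; IN Cell imaging; Hoechst/Alexa-488 intensity ratio; % active cells, thresholds set from rapamycin and DMSO wells.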

[4] = Cytometry Cell-Based qHTS for Inhibitors of the mTORC1 Signaling Pathway in MEF cells (AID 2668);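 also: Tsc2-/- p53-/- mouse embryonic fibroblasts stably re-expressing wild-type Tsc2; percent cells positive for phospho-rpS6 Ser235/236 relative to propidium iodide stain; series mostly up to about 38 µM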
Method in brief: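 Pathway inhibition in WT Tsc2-rescued Tsc2-/-, p53-/- MEFs is measured as the Alexa-488 phospho-rpS6 to propidium iodide intensity ratio after 24 hrs of compound at 37 degree Celsius. PI-stained cell number gives viability.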

[5] = Validation screen for small molecules that induce DNA re-replication in MCF 10A normal breast cells (AID 463097); also: nearly all actives have a fitted effect of over 60% in size
Method in brief: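 DNA re-replication was detected as a rise in nuclei with elevated Hoechst fluorescence after a 48 hr compound exposure of MCF 10A cells at 37 C.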

[6] = molecular target: Ubiquitin carboxyl-terminal hydrolase 2 (Homo sapiens) (UniProt O75604); assay: qHTS Validation Assay for Inhibitors of Ubiquitin-specific Protease USP2a Using CHOP2 as the Reporter (AID 463106); also: potency is read from the fitted curve at half-maximal effect
Sequence of Ubiquitin carboxyl-terminal hydrolase 2 (Homo sapiens) (O75604 whole entry, looked up): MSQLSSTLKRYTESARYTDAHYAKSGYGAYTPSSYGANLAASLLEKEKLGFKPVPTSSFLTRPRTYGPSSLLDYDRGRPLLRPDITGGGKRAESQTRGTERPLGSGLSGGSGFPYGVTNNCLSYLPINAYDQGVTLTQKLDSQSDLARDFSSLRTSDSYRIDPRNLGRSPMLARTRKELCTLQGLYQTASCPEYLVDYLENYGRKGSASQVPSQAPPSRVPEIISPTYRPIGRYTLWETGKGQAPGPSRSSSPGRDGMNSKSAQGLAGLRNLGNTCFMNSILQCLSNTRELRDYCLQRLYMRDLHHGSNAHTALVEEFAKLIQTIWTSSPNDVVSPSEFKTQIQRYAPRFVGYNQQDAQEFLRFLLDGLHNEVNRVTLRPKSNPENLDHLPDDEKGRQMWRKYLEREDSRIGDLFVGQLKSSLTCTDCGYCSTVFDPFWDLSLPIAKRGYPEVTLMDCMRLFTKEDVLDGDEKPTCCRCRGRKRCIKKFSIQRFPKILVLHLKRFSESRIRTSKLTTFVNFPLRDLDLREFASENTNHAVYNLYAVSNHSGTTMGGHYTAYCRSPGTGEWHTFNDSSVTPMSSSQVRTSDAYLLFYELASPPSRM
Method in brief: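 USP2 core (10nM final) was preincubated with compound for 30min at RT in 20mM Tris-HCl pH 8.0, 2mM CaCl2, 2mM beta-mercaptoethanol, 0.05% CHAPS. Ub-CHOP2 and reporter substrate (25nM each) were added, and fluorescence (Ex 485/Em 531nm) was read after 60min.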

[7] = molecular target: DNA polymerase III PolC-type (Bacillus subtilis (strain 168)) (UniProt P13267); assay: qHTS Validation Assay for the Inhibitors of DNA Replication in Gram-Positive Bacteria (AID 485295); also: potency is read from the fitted curve at half-maximal effect
Sequence of DNA polymerase III PolC-type (Bacillus subtilis (strain 168)) (P13267 whole entry, looked up): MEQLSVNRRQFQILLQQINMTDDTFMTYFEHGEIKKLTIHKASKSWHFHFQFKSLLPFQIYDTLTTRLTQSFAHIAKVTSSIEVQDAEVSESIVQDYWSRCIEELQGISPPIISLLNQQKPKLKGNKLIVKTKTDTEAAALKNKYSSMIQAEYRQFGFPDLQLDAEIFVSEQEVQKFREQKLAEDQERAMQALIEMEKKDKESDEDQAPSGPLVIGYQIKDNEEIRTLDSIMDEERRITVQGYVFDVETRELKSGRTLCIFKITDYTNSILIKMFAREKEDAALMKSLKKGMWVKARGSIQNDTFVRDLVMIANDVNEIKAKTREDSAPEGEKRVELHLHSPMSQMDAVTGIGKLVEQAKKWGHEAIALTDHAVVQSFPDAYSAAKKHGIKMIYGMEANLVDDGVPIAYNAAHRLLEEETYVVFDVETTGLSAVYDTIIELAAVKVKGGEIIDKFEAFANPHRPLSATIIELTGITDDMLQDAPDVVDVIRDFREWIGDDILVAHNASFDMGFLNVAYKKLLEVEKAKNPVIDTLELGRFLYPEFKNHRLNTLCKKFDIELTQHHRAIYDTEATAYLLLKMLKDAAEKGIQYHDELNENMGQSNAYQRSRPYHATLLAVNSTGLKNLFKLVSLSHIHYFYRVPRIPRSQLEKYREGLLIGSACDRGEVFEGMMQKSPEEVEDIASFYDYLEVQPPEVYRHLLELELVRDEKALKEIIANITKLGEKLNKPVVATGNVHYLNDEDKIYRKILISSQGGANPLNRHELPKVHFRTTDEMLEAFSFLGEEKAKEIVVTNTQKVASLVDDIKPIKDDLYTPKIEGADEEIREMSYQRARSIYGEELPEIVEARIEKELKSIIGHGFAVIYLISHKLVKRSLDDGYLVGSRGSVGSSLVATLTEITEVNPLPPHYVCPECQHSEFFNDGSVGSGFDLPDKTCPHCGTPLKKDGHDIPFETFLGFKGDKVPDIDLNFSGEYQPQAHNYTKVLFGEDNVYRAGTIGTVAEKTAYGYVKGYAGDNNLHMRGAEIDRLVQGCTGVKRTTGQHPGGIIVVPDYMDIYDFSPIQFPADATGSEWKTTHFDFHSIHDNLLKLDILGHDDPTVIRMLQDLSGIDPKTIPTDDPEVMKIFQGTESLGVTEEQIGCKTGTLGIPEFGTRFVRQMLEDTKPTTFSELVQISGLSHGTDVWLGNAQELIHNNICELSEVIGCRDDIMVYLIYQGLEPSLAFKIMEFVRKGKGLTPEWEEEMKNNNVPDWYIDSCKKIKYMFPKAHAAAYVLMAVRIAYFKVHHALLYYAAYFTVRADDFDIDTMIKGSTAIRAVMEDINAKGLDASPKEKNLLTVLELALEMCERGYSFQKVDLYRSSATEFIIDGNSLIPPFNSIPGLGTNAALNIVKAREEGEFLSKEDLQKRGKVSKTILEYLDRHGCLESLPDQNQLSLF
Method in brief: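 Primed replication of single-stranded M13Gori by a four-protein B. subtilis holoenzyme is measured at room temperature. Double-stranded product is quantified by PicoGreen fluorescence after an EDTA stop; inhibition is scaled between DMSO and EDTA controls.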

[8] = molecular target: Tumor susceptibility gene 101 protein (Homo sapiens) (UniProt Q99816); assay: qHTS Validation Assay for Iinhibitors of HIV-1 Budding by Blocking the Interaction of PTAP/TSG101 (AID 485342; calls by dose curve)
Sequence of Tumor susceptibility gene 101 protein (Homo sapiens) (Q99816 whole entry, looked up, the tested form may be a part): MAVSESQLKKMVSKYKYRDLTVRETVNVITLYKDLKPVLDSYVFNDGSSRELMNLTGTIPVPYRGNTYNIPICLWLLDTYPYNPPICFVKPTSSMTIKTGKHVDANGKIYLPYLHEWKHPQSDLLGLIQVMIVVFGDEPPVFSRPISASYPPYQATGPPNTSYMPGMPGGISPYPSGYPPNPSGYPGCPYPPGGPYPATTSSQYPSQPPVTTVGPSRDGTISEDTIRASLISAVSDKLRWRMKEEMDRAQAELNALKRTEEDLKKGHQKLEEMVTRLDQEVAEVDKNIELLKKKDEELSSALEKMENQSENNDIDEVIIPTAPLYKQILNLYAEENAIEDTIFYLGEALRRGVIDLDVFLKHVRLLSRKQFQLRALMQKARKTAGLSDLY
Method in brief: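 Fluorescence anisotropy measured PTAP-Tsg101 interaction. Final concentrations were 10 uM protein domain and 50 nM labeled peptide, equilibrated 20 min at room temperature.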

[9] = qHTS Validation Assay to Find Inhibitors of Chronic Active B-Cell Receptor Signaling (AID 485345; active = well fitted curve in the direction sought with a large enough effect in the main read-out, with a control signal flat, not every such curve was filed as active)
Method in brief: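 TMD8 ABC-DLBCL cells with dox-inducible green luciferase–IκBα fusion and red native luciferase; compounds 46 uM–3 nM, 4 h at 37C with doxycycline in 0.5% FBS IMDM. Green/red ratio normalized to basal and 10 uM MG-132.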

Measured: Potency

c1ccc(C2CN3CCSC3=N2)cc1 (centres undefined)
inactive: all assays above

COc1ccc2c(c1)c(CC(=O)O)c(C)n2C(=O)c1ccccc1
inactive: all assays above

CC[N+](CC)(CC)CC(=O)Nc1c(C)cccc1C
inactive: all assays above

Clc1nccc2c1ccc1ccccc12
inactive: all assays above

O=C(O)/C=C/c1ccc(O)c(O)c1
inactive: all assays above

C#CC(N)CCC(=O)O (centres undefined)
inactive: all assays above

NC(C(=O)N[C@@H]1C(=O)N2C(C(=O)O)=C(Cl)CS[C@H]12)c1ccccc1 (some centres undefined)
inactive: all assays above

NC(=O)c1cc[n+](CC2=C(C(=O)O)N3C(=O)[C@@H](NC(=O)[C@@H](c4ccccc4)S(=O)(=O)[O-])[C@H]3SC2)cc1
inactive: all assays above

N[C@H]1CONC1=O
inactive: all assays above

Cc1cccc(C)c1OCC(N)C(C)C (centres undefined)
inactive: all assays above

N#CC(C#N)=C(N)/C(C#N)=C/c1ccc(O)cc1
inactive: all assays above

NCCS(=O)O
inactive: all assays above

COc1cc(CNC(=O)CCCCCCC(C)C)ccc1O
inactive: all assays above

CO/N=C(\C(=O)N[C@@H]1C(=O)N2C(C(=O)O)=C(CSc3nc(=O)c(O)nn3C)CSC12)c1csc(N)n1 (some centres undefined)
inactive: all assays above

NC1C=CC=C(C(=O)O)C1 (centres undefined)
inactive: all assays above

N[C@@H](CCCC(=O)O)C(=O)O
inactive: all assays above

NC(=O)CNCCC(c1ccccc1)c1ccccc1
inactive: all assays above

COC(=O)C(C)(N)Cc1ccc(O)cc1 (centres undefined)
inactive: all assays above

COC(=O)C1=C(C)NC(C)=C([N+](=O)[O-])C1c1ccccc1C(F)(F)F (centres undefined)
inactive: all assays above

CC(=O)/C(C)=N/O
inactive: all assays above

O=C(O)Cc1ccc(O)c(O)c1
inactive: all assays above

CN1C2CCC1CC(OC(c1ccccc1)c1ccccc1)C2 (centres undefined)
inactive: all assays above

COC(=O)C(N)Cc1ccc(Cl)cc1 (centres undefined)
inactive: all assays above

NC1CONC1=O (centres undefined)
inactive: all assays above

O=C(O)c1cccnc1C(=O)O
inactive: all assays above

NC(Cc1cccc(-c2ccccc2CP(=O)(O)O)c1)C(=O)O (centres undefined)
inactive: all assays above

NC(=O)c1ccccc1
inactive: all assays above

CCCCCC(O)CCCC(=O)O (centres undefined)
inactive: all assays above

C=CCn1c(=O)c2c(nc(-c3ccc(S(=O)(=O)O)cc3)n2C)n(C)c1=O
inactive: all assays above

C=CC[C@H](N)C(=O)O
inactive: all assays above

CCC(=O)N1CCN(C(=O)c2ccccc2)CC1
inactive: all assays above

COc1cc2c(CCNC(C)=O)c[nH]c2cc1O
inactive: all assays above

CSc1nc(N)c2ncn([C@@H]3O[C@H](COP(=O)(O)OP(=O)(O)O)C(O)[C@H]3O)c2n1 (some centres undefined)
not listed: [5] | [9]
inactive: all other assays above

O=C(O)c1cc(=O)cc(C(=O)O)[nH]1
inactive: all assays above

CC(C)C[C@H](NC(=O)C1OC1C(=O)O)C(=O)NCCCCN=C(N)N (some centres undefined)
not listed: [6]
inactive: all other assays above

NC[C@@H]1O[C@H](c2ccccc2)Cc2c1ccc(O)c2O
not listed: [5]
inactive: all other assays above

O=C(O)C1=CC(=C(c2ccc(O)c(C(=O)O)c2)c2ccc(O)c(C(=O)O)c2)C=CC1=O
active: [6] 1.04 µM | [7] 3.36 µM
not listed: [5] | [9]
inactive: all other assays above

Cc1ccccc1/C=C/C1=NCCN1
not listed: [5] | [9]
inactive: all other assays above

CC(O)C(O)[C@H]1CNc2nc(N)[nH]c(=O)c2N1 (some centres undefined)
not listed: [5]
inactive: all other assays above

O=C1OC(=O)C2C3CCC(O3)C12 (centres undefined)
not listed: [5] | [9]
inactive: all other assays above

O=c1[nH]c(=O)c2nc3ccccc3nc2[nH]1
not listed: [8]
inactive: all other assays above

Brc1c(Br)c(Br)c2[nH]cnc2c1Br
not listed: [5] | [9]
inactive: all other assays above

c1ccc2c(c1)CCC[C@H]2Nc1nc2ccccc2[nH]1
not listed: [5]
inactive: all other assays above

Cc1cc2c(cc1Cl)N(C(=O)Nc1ccnc3ccccc13)CC2
inactive: all assays above

CCCCCCC(=O)OC1CC(C)(C)NC(C)(C)C1
not listed: [5]
inactive: all other assays above

C=CC1(C)CC(=O)C2(O)C(C)(O1)C(OC(C)=O)C(O)C1C(C)(C)CCC(O)C12C (centres undefined)
not listed: [5] | [9]
inactive: all other assays above

CC(C)C[C@H](NC(=O)[C@H](O)[C@H](N)Cc1ccccc1)C(=O)O
inactive: all assays above

CN[C@H](CC(=O)O)C(=O)O
inactive: all assays above
